# Measurements from the supplement of paper PMC6555819.
# Test system: VDR:RXRa (NR concentration 270 nM, RXRa partner concentration 90 nM)
# Assay: PBM binding z-score (relative to random genomic background probes); higher = stronger binding; sequences stand for … in GC…GCGATTGACAGCGTAGAATGAAGG
# Method: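 Protein-binding microarray (Agilent 4x180K custom design, double-stranded 60-nt probes: 5' GC cap, 34-nt variable region, 24-nt constant primer region; full probe sequence given). Purified or IVT nuclear receptor:RXRα heterodimers (3:1 NR:RXRα, mostly 270:90 nM) or homodimers were incubated for 1 h in PBS with 2% milk and no ligand, then detected with Alexa488 antibodies. Fluorescence from o1-orientation probes (~5 replicates averaged) was converted to z-scores against 500 random hg19 background probes. Variable regions are seed direct-repeat (DR0–DR5) sites, all their single-nucleotide variants and half-site ablations.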
row,Sequence,PBM binding z-score
1,CCGACTGGAGCAAAGGTTACCATACTCAGTACGA,1.17
2,GGAACGAGGGTAAAGTTGATAGCATCTGTCGACG,0.137
3,TCATATAGGTAAACAGGTGAAAGTCCGTAAGTTA,1.27
4,ATAAGTAGGTTACATCCGGGTCATTCAGGCTATG,4.06
5,GCAGACAGGTGAAACGCAGGTAACTCACGGTGGC,-0.56
6,ATATGTAGGTTACATCCGGGTGATTCAGGCTATG,0.753
7,ATCGAAAGGTCGTGGTGAGTATAGAGAAAGGGAA,3.85
8,TCTGCTAGGTCAGTTCGTCAGCTAACGAGCTGCC,0.144
9,CGAACTAGGTCATTGACAGGACAGTGAATAGTAA,2.2
10,CGAACTAGGTCAAGGATAGTGAATCTCCGCACGC,1.19
11,AGTCAACGTTCATCTAGGTAACGTAAGATATGCT,-0.0927
12,GCTAGTTGGTCAGAAAAAGGTCACACACCGGTCG,3.77
13,CGTCCAAGGTCAGAGGAGGTCAGTGAAGACAGAT,5.98
14,CCAGACAGGTCAAAGGTAACTCAGTCTGGTACGC,3.86
15,CGAACTATGTCATTGACAGGACAGTGAATAGTAA,0.154
16,ATATGTAGGTTAGCTTGGGTCATTCAGACTAGGC,2.64
17,AGAACGAGGGCACGCAGAGTTGATAGCAGAGTAG,2.02
18,AGTCAAAGTTCACTAGGTAGCGTAAGATTCAGCT,3.56
19,CACACAGGGTCAGCTAGGCCAGAGTAGGGACGGC,3.8
20,CCAGACCGGTGAGAAGGTAACTCAGCCTCGATTA,-0.163

row,Sequence,PBM binding z-score
1,CCTACTGGGCCATTCCGAGGTCATTGATCATATG,3.86
2,TTTGCTAGGTCAGTTGGTCAGCTAACGAGCTGCC,0.134
3,GCTTACGGGTCAAAGGTTATAGAATGAATAGAAT,5.63
4,GGAACGAGGGCAAGGTGATAGCAGAGTTTGATGG,0.867
5,GCAGACAGGTGAAACGCATGTAACTCAGGGTGGC,-0.601
6,AATACAGGGTCACTATGCCAGAGTAGGTACGAAT,3.91
7,CAGCCTAGGTCAGGGGCAGTATAGGAGGAACGTT,0.806
8,CGAACTAGGTCATCCAGGACTGTGAATACATTGA,2.81
9,TTACCAAGGTGAAGGTCATTGATCCCTCTGTAGA,3.43
10,CCAACTGGGCCACGAAAGGTCATTGATTCAGTGA,4.26
11,CAAACTAGGTCAAGCGGTCAAAGTCCGCTTCCCG,2.99
12,CCTACTGGGGCAAAAAGGTCATTGATGCCGATAA,5.42
13,ACTGACAGGTGATGAAGGTAACTCAGGCTATCAT,0.103
14,GGCACGAGGGCAAAGTTGATAGCATCTGTCGACG,1.23
15,TTTCAAAGTTCAAAGGTAACGTAAGTATCCACAC,5.06
16,CCTTACGGATCAAGGTTATAGCACGGGTGGTACG,0.474
17,ATCCCTAGGTAACAAGTTCAGTGAAAGAGAGGAC,1.91
18,CGTACAAGGTCAATGCTAGGTCAGTGAAAGCATT,5.24
19,GGAACGAGGGCAATCGAGTTGATAGCATGGCGAT,3.11
20,CCTACTGGGCCACAAAGGTCATTGATGCCGATAA,5.28
